Test results taken from PubChem BioAssay (Tox21).
Results filed as inconclusive are left out. Entries that show only a call come without a potency. A number with no mark means an inactive call. Active and inactive are the calls of the source. Calls come from the whole dose curve; as a rule, active = well fitted activation curve with a large enough effect in the repeat runs; inconclusive = weak or mixed curves; inactive = flat fitted curve, though single readings scatter.

experiment: A CellTox Green Cytotoxicity Assay to monitor cytotoxicity in HEK293 cells - 24 hour (AID 1224875); conditions: CellTox Green fluorescence; series mostly up to 76.8 µM; activity change: at the top concentration; note: nearly all actives have a fitted effect of over 45% in size
Text: National Center for Advancing Translational Sciences [NCATS]
NIH Chemical Genomics Center [NCGC]
U.S. Environmental Protection Agency [EPA]
National Institutes of Environmental Health Sciences [NIEHS]
National Toxicology Program [NTP]
Cell-based models are critical for drug discovery. Determining the natural cytotoxic effects resulting from test compounds is an essential research activity. A CellTox Green Cytotoxicity Assay to monitor cytotoxicity in real time of continues cell culture during 40 hours of the compound treatment was used to screen Tox21 10K library compounds in Hek293 cells. CellTox Green Cytotoxicity Assay is a nonlytic, homogeneous, biofluorescent method to measure cytotoxicity in cell culture after experimental manipulation. The assay system uses a proprietary asymmetric cyanine dye that is excluded from viable cells but preferentially stains the dead cell's DNA. […] Viable cells produce no appreciable increases in fluorescence. Therefore, the fluorescence signal produced by the binding interaction with dead cell DNA is proportional to cytotoxicity.
The mixture of Hek293 cell suspension and reagents were dispensed at 600cells/6 ul/well in 1536-well tissue culture treated black solid bottom plates using a Multidrop dispenser. After the assay plates were incubated at a 37 C/5% CO2 incubator for 5 hours, 23 nL of compounds dissolved in DMSO, positive and negative controls was transferred to the assay plate by a pintool work station. The plates were incubated at 37 C for 40 hours. The fluorescence intensity were measured at 0h, 8h, 16h, 24h, 32h and 40h time points using ViewLux plate reader during compound treatment.

SMILES | Potency | activity change
COc1ccccc1[N+](=O)[O-] | inactive | –
N#CCC(=O)O | inactive | –
O=c1c(O)c(-c2ccc(O)c(O)c2)oc2cc(O)cc(O)c12 | inactive | –
CCN(CC)CCNC(=O)c1ccc(N)cc1 | inactive | –
O=C1OC(=O)c2c(Cl)c(Cl)c(Cl)c(Cl)c21 | inactive | –
CC1(C)[C@@H](O[C@H]2O[C@H](C(=O)O)[C@@H](O)[C@H](O)[C@H]2O[C@@H]2O[C@H](C(=O)O)[C@@H](O)[C@H](O)[C@H]2O)CC[C@]2(C)[C@H]3C(=O)C=C4[C@@H]5C[C@@](C)(C(=O)O)CC[C@]5(C)CC[C@@]4(C)[C@]3(C)CC[C@@H]12 | inactive | –
O=C1CCCCCCCCCCC1 | – | 17.2%
CCCCCC(C)=O | inactive | –
O=C1O[C@H]([C@H](O)CO)C(O)=C1O | inactive | –
CCCCCCCCCCCCCC(=O)O | – | 1.21%
CCCOC(=O)NCCCN(C)C | inactive | –
OC[C@H]1O[C@@H](Oc2ccc(O)cc2)[C@H](O)[C@@H](O)[C@@H]1O | inactive | –
CCCCC(CC)COC(=O)c1ccc(C(=O)OCC(CC)CCCC)cc1 (stereo not given) | inactive | –
CCCN(CCC)C(=O)SCC | inactive | –
Cc1ccncc1 | inactive | –
Cc1ccc([N+](=O)[O-])cc1N | inactive | –
CC(C)c1ccc(C(C)C)cc1 | inactive | –
Nc1cccc(N)n1 | inactive | –
COc1c2ccoc2cc2oc(=O)ccc12 | inactive | –
CC(=O)OC/C=C(\C)CCC=C(C)C | inactive | –

SMILES | Potency | activity change
OB(O)O | inactive | –
COC(=O)OC | inactive | –
Oc1ccc(Cc2ccccc2O)cc1 | inactive | –
CO[Si](CCCNCCN)(OC)OC | inactive | –
NC(N)=S | inactive | –
CCCCCCCCC(=O)O | inactive | –
CC(=O)C(C)C | inactive | –
O=C(Cl)c1ccc(C(=O)Cl)cc1 | inactive | –
c1cnc2c(c1)ccc1cccnc12 | inactive | –
CCOC(=O)CC(=O)OCC | inactive | –
Clc1cccc(Cl)c1NC1=NCCN1 | inactive | –
Cc1cccc(C)c1[N+](=O)[O-] | inactive | –
CC[N+](CC)(CC(=O)Nc1c(C)cccc1C)Cc1ccccc1 | inactive | –
CC1=CC(=O)CC(C)(C)C1 | – | -14.1%
COC(=O)/C=C\C(=O)OC | inactive | –
C=C(C)CC(C)(C)C | inactive | –
CCCCCCCCCCCC(=O)N(C)CC(=O)O | inactive | –
OCc1ccc(Cl)cc1Cl | inactive | –
CC(COCC(C)OC(=O)c1ccccc1)OC(=O)c1ccccc1 (stereo not given) | inactive | –
Brc1ccc(Oc2ccc(Br)cc2)cc1 | inactive | –
